In PubChem BioAssay (NCI):
About 79,000 compounds went through this panel and 15% of them were active in at least one assay; those are over-represented in the sample as a whole. Active and inactive are the calls of the source. No stated cut-off is given here; in the data, active means growth inhibition above about 70%; inactive means the rest.

Tests used:
[1] = NCI Yeast Anticancer Drug Screen. Data for the rad50 strain (AID 155);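 further: 0% = growth of vehicle-only cultures of the same strain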; details: S. cerevisiae rad50 strain growth inhibition, active compounds read high
Outline: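 Vehicle-treated cultures provide the reference for the growth inhibition reported for compound-exposed, repair-deficient yeast.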

[2] = NCI Yeast Anticancer Drug Screen. Data for the mec2-1 strain (AID 157); details: S. cerevisiae mec2-1 strain, active compounds read high
Outline: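 Compounds were applied to mec2-1 yeast cells. Their growth was then compared with that of vehicle-treated cultures to give growth inhibition.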

[3] = NCI Yeast Anticancer Drug Screen. Data for the sgs1 mgt1 strain (AID 161);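 further: 0% = growth of cultures given vehicle only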; details: S. cerevisiae sgs1 mgt1 strain, active compounds read high
Outline: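 Growth of a repair-deficient yeast mutant was monitored after compound treatment and expressed as inhibition relative to vehicle-treated cultures.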

[4] = NCI Yeast Anticancer Drug Screen. Data for the cln2 rad14 strain (AID 165);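 further: 0% = growth equal to vehicle treated cultures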; details: S. cerevisiae cln2 rad14 strain, active compounds read high
Outline: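 Strain: cln2 rad14 yeast, altered in cell cycle control and DNA damage repair. Read-out: growth inhibition vs vehicle.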

[5] = NCI Yeast Anticancer Drug Screen. Data for the bub3 strain (AID 167); details: S. cerevisiae bub3 mutant strain, active compounds read high
Outline: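 Mutant yeast screening strain plus compound; vehicle-treated cultures serve as the 0% inhibition reference.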

[6] = NCI Yeast Anticancer Drug Screen. Data for the mlh1 rad18 strain (AID 175); details: S. cerevisiae mlh1 rad18 strain growth inhibition, active compounds read high
Outline: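 A repair-deficient yeast strain is exposed to test compound, and growth is scored relative to vehicle-treated controls.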

[7] = at 5.0 µM (retest, dose inferred, filed as 0.5)
[8] = at 50.0 µM (retest, dose inferred, filed as 5.0)

Measured: growth inhibition

CC12OC1C(=O)c1ccccc1C2=O (stereo not given)
active: [1]; [8] 85% | [1]; at 50.0 µM 88.5% | [2]; [8] 93% | [2]; at 50.0 µM 92.1% | [3]; [8] 87% | [3]; at 50.0 µM 89.9% | [5]; [8] 96% | [5]; at 50.0 µM 90.9% | [6]; [8] 95% | [6]; at 50.0 µM 81.6%
inactive: [1]; [7] 4% | [2]; [7] 15% | [3]; [7] 9% | [4]; [7] 19% | [4]; [8] 65% | [4]; at 50.0 µM 57.6% | [5]; [7] 9% | [6]; [7] -2%

CC1(C)CCC[C@@]2(C)C1CC[C@@]1(CO1)[C@@H]2/C=C\C(C=O)CC=O (stereo not given in full)
active: [1]; [8] 99% | [1]; at 50.0 µM 92.9% | [2]; [8] 100% | [2]; at 50.0 µM 94.2% | [3]; [8] 100% | [3]; at 50.0 µM 94.5% | [4]; [7] 70% | [4]; [8] 100% | [4]; at 50.0 µM 92.7% | [5]; [7] 79% | [5]; [8] 100% | [5]; at 50.0 µM 93.3% | [6]; [7] 87% | [6]; [8] 99%
inactive: [1]; [7] 60% | [2]; [7] 36% | [3]; [7] 59% | [6]; at 50.0 µM -27.4%

CC(=O)Nc1ccc(/C=C2/NC(=S)N(/C=C3\C(=O)Oc4ccccc4C3=O)C2=O)cc1
inactive: [1]; [7] -10% | [1]; [8] 50% | [2]; [7] -19% | [2]; [8] 60% | [3]; [7] -6% | [3]; [8] 29% | [4]; [7] -15% | [4]; [8] 64% | [5]; [7] -12% | [5]; [8] 36% | [5]; at 50.0 µM 67.2% | [6]; [7] -9% | [6]; [8] 44%
active: [1]; at 50.0 µM 70.7% | [2]; at 50.0 µM 76.5% | [3]; at 50.0 µM 78.7% | [4]; at 50.0 µM 86% | [6]; at 50.0 µM 76.2%

COC(=O)/C(=C/C=C(c1ccccc1)c1ccccc1)N(C(C)=O)C(C)=O
active: [1]; at 50.0 µM 99.4% | [2]; at 50.0 µM 99.6% | [3]; at 50.0 µM 99.6% | [4]; at 50.0 µM 99.4% | [5]; at 50.0 µM 99.7% | [6]; at 50.0 µM 99.6%
inactive: [1]; [7] 0% | [1]; [8] 13% | [2]; [7] 2% | [2]; [8] 25% | [3]; [7] 1% | [3]; [8] 67% | [4]; [7] 3% | [4]; [8] 7% | [5]; [7] -1% | [5]; [8] 11% | [6]; [7] -3% | [6]; [8] 39%

O=C1SC(c2ccccc2)=S=C1c1ccccc1
inactive: [1]; [7] 18% | [1]; [8] 28% | [1]; at 50.0 µM 40% | [2]; [7] 24% | [2]; [8] 39% | [2]; at 50.0 µM 46.8% | [3]; [7] 21% | [3]; [8] 44% | [3]; at 50.0 µM 37.4% | [4]; [7] 13% | [4]; [8] 13% | [4]; at 50.0 µM 24.6% | [5]; [7] 20% | [5]; [8] 54% | [5]; at 50.0 µM 13.8% | [6]; [7] 33% | [6]; [8] 38% | [6]; at 50.0 µM -25.4%

NNc1ccc(Br)cc1
active: [1]; [7] 83% | [1]; [8] 98% | [1]; at 50.0 µM 90.3% | [2]; [7] 83% | [2]; [8] 98% | [2]; at 50.0 µM 92.2% | [3]; [7] 96% | [3]; [8] 99% | [3]; at 50.0 µM 92.7% | [4]; [8] 98% | [4]; at 50.0 µM 90.5% | [5]; [7] 98% | [5]; [8] 96% | [5]; at 50.0 µM 91% | [6]; [8] 100% | [6]; at 50.0 µM 89.7%
inactive: [4]; [7] 47% | [6]; [7] 33%

Cc1ccsc1C(=S)Nc1ccc(Cl)c(/C=N/OC(C)C)c1
inactive: [1]; [7] 4% | [1]; [8] 15% | [1]; at 50.0 µM 32% | [2]; [7] 9% | [2]; [8] 14% | [2]; at 50.0 µM 19.9% | [3]; [7] 7% | [3]; [8] 31% | [3]; at 50.0 µM 21.6% | [4]; [7] 2% | [4]; [8] 17% | [4]; at 50.0 µM 44.8% | [5]; [7] 13% | [5]; [8] 43% | [5]; at 50.0 µM 23.1% | [6]; [7] 12% | [6]; [8] 14% | [6]; at 50.0 µM 55.2%

O=C1c2ccccc2C2(O)c3cc4ccccc4cc3OC12O (stereo not given)
active: [6]; at 50.0 µM 72.7%
inactive: [1]; [7] -7% | [1]; [8] 41% | [1]; at 50.0 µM 52.2% | [2]; [7] -15% | [2]; [8] 19% | [2]; at 50.0 µM 52.2% | [3]; [7] -16% | [3]; [8] 6% | [3]; at 50.0 µM 43% | [4]; [7] -10% | [4]; [8] 44% | [4]; at 50.0 µM 37% | [5]; [7] -6% | [5]; [8] 59% | [5]; at 50.0 µM 44% | [6]; [7] -24% | [6]; [8] 55%

C[N+]1(C)C/C(=C\C=C\c2ccccc2)C(=O)/C(=C/C=C/c2ccccc2)C1
inactive: [1]; [7] 17% | [1]; [8] 17% | [2]; [7] 9% | [2]; [8] 9% | [3]; [7] 17% | [3]; [8] 17% | [4]; [7] 0% | [4]; [8] 0% | [5]; [7] -2% | [5]; [8] -2% | [6]; [7] 9% | [6]; [8] 9%
active: [1]; at 50.0 µM 93.2% | [2]; at 50.0 µM 92.1% | [3]; at 50.0 µM 92.6% | [4]; at 50.0 µM 91.5% | [5]; at 50.0 µM 93.9% | [6]; at 50.0 µM 92.5%

OC1CN(C2CCCCC2)CC1C1(O)CCN(C2CCCCC2)C1 (stereo not given)
inactive: [1]; [7] 0% | [1]; [8] 6% | [1]; at 50.0 µM 20.1% | [2]; [7] 1% | [2]; [8] 5% | [2]; at 50.0 µM -2.75% | [3]; [7] 0% | [3]; [8] 11% | [3]; at 50.0 µM 12.8% | [4]; [7] 4% | [4]; [8] 10% | [4]; at 50.0 µM 65.7% | [5]; [7] 1% | [5]; [8] 15% | [5]; at 50.0 µM -5.85% | [6]; [7] 3% | [6]; [8] 10% | [6]; at 50.0 µM 20.2%
